Test results from PubChem BioAssay (EPA / NIEHS).
Results filed as inconclusive are left out. The source made the active and inactive calls. The calls were made as follows, unless noted: active = hit-call score of the fitted dose curve at least 0.9, where 1 is the maximum; inconclusive = response in the unintended direction; inactive = score below 0.9.

Experiments:
[1] = target: Retinoic acid receptor alpha (Homo sapiens) (UniProt P10276); assay: NVS_NR_hRAR_Antagonist: NovaScreen (NVS) Nuclear Receptor Binding Assay for human Retinoic Acid Alpha Receptor Antagonism (RAR) (AID 2283358)
Sequence of Retinoic acid receptor alpha (Homo sapiens) (P10276 whole entry, looked up): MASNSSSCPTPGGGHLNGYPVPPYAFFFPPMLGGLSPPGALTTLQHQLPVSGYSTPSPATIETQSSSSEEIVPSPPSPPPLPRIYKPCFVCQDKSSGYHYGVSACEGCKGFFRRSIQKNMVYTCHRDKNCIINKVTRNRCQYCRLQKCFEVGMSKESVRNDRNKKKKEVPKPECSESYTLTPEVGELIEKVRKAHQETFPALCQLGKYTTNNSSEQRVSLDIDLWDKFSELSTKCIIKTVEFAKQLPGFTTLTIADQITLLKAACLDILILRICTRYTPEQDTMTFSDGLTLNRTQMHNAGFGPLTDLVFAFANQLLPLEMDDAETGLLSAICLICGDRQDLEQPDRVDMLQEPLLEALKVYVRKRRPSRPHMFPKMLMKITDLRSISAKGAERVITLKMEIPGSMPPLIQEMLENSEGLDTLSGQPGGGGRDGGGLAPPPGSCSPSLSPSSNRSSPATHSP
Procedure, shortened: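 Cell-free TR-FRET binding assay with extracted human RARalpha in antagonist mode, read 2 h after dosing. Loss of signal was fitted relative to DMSO; the primary screen used 25 uM in duplicate, with concentration series on follow-up.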

PGR (gene 5241) = PGR (gene 5241) (UniProt P06401); assay: NVS_NR_hPR: NovaScreen (NVS) Nuclear Receptor Binding Assay for human Progestron Receptor (PR) (AID 2283360);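 also: active means loss of bound radioligand signal versus DMSO baseline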
Sequence of PGR (gene 5241) (P06401 whole entry, looked up): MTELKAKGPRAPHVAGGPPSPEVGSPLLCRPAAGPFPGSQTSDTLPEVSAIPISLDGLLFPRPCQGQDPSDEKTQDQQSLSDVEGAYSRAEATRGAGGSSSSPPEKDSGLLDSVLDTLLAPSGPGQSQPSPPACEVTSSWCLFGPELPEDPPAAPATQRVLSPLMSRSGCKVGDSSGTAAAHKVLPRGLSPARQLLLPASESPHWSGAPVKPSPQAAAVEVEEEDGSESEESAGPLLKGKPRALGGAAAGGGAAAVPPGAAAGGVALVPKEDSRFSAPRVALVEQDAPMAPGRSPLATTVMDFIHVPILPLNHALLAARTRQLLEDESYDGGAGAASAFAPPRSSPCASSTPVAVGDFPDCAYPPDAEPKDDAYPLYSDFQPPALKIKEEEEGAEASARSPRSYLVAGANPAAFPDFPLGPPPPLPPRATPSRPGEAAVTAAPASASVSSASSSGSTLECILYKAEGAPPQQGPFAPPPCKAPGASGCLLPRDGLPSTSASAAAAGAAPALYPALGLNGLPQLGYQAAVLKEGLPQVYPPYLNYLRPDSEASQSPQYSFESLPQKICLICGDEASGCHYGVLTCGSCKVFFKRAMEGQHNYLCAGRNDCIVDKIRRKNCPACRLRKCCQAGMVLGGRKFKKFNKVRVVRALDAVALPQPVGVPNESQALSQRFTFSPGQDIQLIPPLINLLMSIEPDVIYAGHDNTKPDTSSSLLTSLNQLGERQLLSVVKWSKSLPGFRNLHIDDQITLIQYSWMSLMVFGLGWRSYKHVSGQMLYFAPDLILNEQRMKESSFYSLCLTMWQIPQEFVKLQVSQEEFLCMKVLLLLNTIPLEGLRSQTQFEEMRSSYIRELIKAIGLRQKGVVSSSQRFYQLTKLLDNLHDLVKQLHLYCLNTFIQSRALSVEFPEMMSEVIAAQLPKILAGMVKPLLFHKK
Procedure, shortened: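 T47D-derived receptor preparation, cell-free, with tritiated or iodinated radioligand displacement measured by scintillation 18 h post-dosing. Single 25 uM duplicate screen, then concentration series; signal loss relative to DMSO.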

[2] = target: Glucocorticoid receptor (Homo sapiens) (UniProt P04150); assay: NVS_NR_hGR: NovaScreen (NVS) Nuclear Receptor Binding Assay for human Glucocorticoid Receptor (GR) (AID 2283363);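 as to AC50: activity is loss of specific radioligand binding signal relative to DMSO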
Sequence of Glucocorticoid receptor (Homo sapiens) (P04150 whole entry, looked up): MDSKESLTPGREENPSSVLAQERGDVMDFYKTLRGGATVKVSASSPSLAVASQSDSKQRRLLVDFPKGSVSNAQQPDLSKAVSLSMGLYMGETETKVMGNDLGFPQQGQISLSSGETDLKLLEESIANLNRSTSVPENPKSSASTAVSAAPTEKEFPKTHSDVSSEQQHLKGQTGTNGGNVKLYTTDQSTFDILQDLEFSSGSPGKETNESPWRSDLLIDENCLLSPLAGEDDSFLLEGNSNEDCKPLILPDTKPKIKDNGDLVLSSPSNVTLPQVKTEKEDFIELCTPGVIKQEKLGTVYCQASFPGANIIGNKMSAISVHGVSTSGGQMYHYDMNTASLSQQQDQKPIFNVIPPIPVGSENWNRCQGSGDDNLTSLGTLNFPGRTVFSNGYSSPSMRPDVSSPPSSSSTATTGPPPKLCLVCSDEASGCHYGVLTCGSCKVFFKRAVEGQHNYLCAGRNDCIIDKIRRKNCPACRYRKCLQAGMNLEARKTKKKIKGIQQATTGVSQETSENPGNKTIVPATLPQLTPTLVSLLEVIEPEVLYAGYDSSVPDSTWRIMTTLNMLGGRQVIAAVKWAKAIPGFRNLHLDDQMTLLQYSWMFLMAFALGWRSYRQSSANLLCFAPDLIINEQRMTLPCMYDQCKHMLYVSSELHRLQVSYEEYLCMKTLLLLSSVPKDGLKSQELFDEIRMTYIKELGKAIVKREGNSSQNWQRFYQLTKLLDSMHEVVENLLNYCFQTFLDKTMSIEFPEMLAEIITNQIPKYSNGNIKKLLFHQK
Procedure, shortened: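 Cell-free radioligand displacement assay on extracted human GR, read 16 h after dosing by filter-based scintillation counting. Screened in duplicate at 25 uM, then concentration series for actives; loss of signal versus DMSO baseline.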

[3] = target: Estrogen receptor beta (Homo sapiens) (UniProt Q92731); assay: OT_ER_ERbERb_1440: Odyssey Thera (OT) 24-hour HEK293T Protein-Complementation Assay for Estrogen Receptor-beta/-beta Homodimer (AID 2283380);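 also: scored as signal increase over DMSO baseline for both agonists and antagonists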
Sequence of Estrogen receptor beta (Homo sapiens) (Q92731 whole entry, looked up, the tested form may be a part): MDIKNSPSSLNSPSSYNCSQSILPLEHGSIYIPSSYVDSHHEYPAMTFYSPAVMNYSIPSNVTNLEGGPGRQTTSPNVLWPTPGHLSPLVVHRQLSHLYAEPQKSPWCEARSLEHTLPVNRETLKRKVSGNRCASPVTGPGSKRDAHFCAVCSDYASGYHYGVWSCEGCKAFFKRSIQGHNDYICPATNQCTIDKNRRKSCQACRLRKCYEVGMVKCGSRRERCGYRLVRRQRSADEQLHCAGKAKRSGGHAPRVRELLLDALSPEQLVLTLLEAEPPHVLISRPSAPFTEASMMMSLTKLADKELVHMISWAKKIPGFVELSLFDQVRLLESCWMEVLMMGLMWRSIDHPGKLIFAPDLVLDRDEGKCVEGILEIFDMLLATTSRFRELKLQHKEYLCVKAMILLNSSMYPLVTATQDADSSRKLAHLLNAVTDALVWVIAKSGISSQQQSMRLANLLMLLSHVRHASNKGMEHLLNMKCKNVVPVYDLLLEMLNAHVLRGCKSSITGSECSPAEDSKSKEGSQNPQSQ
Procedure, shortened: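 HEK293T cells stably expressing ER beta LBD (aa 310-547) homodimer fragment-complementation reporter, dosed 24 h. Cells formaldehyde-fixed, Draq5-stained; gain in nuclear (agonist) or nuclear plus cytoplasmic (antagonist) fluorescence versus DMSO read by laser scanning cytometry.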

[4] = target: Estrogen receptor (Homo sapiens) (UniProt P03372); assay: OT_ERa_GFPERaERE_0480: Odyssey Thera (OT) 8-hour HeLa Transcription Induction Assay for Estrogen Receptor (AID 2283381; active = hit-call score of the fitted dose curve at least 0.9, where 1 is the maximum; inactive = score below 0.9)
Sequence of Estrogen receptor (Homo sapiens) (P03372 whole entry, looked up): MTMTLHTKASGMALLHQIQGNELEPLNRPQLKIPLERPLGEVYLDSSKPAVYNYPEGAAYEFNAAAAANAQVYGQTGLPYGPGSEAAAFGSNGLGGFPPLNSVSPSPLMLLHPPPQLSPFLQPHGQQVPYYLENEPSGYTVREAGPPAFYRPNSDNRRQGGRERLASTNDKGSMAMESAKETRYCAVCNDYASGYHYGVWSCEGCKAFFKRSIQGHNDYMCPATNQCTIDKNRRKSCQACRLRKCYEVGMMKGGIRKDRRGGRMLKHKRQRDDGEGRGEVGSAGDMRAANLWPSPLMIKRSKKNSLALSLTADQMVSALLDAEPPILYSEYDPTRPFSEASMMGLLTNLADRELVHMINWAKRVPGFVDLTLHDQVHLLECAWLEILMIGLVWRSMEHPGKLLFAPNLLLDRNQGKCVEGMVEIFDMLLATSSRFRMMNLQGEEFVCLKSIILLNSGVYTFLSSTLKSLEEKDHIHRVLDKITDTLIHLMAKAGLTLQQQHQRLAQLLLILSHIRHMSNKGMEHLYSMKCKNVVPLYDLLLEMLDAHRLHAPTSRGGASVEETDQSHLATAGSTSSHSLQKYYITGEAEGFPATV
Procedure, shortened: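 Fluorescent reporter signal, imaged by microscopy and scored with image-analysis algorithms, was taken 8 h after chemical dosing of HeLa cells; activity was fitted upward relative to DMSO.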

[5] = target: human Peroxisome Proliferator-activated Receptor alpha (PPARa), PPARA (gene 5465) (UniProt Q07869); assay: NVS_NR_hPPARa: NovaScreen (NVS) Nuclear Receptor Binding Assay for human Peroxisome Proliferator-activated Receptor alpha (PPARa) (AID 2283359);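 also: activity means loss of TR-FRET signal versus DMSO baseline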
Procedure, shortened: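 Cell-free TR-FRET binding assay with extracted PPARα protein, read 1 h after dosing. Primary screen in duplicate at 25 uM, with actives retested in concentration series. Loss of signal versus DMSO.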

[6] = target: guinea pig Sigma Receptor, Non-selective Binding, SIGMAR1 (gene 100135589) (UniProt Q60492); assay: NVS_OR_gSIGMA_NonSelective: NovaScreen (NVS) Nuclear Receptor Binding Assay for guinea pig Sigma Receptor, Non-selective Binding (AID 2283367)
Procedure, shortened: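 Radioligand displacement on guinea pig brain membranes, read by filter-based scintillation counting 1 h after dosing. Loss of signal versus DMSO; initial duplicate single-point screen at 25 uM, actives followed in concentration series.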

[7] = tested on: guinea pig Dopamine Transporter (DAT), gene 100714898; assay: NVS_TR_gDAT: NovaScreen (NVS) Transporter Assay for guinea pig Dopamine Transporter (DAT) (AID 2283369);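 also: active compounds lower bound radioligand signal relative to DMSO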
Procedure, shortened: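 Cell-free striatal membrane prep (guinea pig), 2 h exposure, filtration + scintillation readout of radioligand binding. Single-point 25 uM duplicate; actives rerun singleton, top conc 50 uM.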

[8] = target: human Serotonin Transporter (SERT), SLC6A4 (gene 6532) (UniProt P31645); assay: NVS_TR_hSERT: NovaScreen (NVS) Transporter Assay for human Serotonin Transporter (SERT) (AID 2283372)
Sequence of human Serotonin Transporter (SERT), SLC6A4 (gene 6532) (P31645 whole entry, looked up): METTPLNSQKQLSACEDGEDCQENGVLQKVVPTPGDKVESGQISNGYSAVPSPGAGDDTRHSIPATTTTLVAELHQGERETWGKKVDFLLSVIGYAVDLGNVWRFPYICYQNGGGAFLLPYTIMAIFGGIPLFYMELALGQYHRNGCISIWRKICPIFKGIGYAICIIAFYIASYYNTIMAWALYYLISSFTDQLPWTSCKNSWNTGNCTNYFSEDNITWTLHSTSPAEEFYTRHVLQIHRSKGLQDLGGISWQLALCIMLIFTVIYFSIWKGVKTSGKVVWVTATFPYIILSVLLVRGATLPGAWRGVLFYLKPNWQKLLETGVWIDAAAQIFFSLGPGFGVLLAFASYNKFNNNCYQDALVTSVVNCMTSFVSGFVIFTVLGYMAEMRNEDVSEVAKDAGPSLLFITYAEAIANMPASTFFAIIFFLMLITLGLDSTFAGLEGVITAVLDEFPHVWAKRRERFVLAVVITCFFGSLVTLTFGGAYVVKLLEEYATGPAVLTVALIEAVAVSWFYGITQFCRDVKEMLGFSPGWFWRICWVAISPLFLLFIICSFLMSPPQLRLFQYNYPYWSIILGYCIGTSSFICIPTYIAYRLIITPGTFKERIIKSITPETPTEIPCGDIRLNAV
Procedure, shortened: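 Radioligand binding to native SERT in human platelet membranes, read by filter-based scintillation counting 1 h after dosing. Primary screen in duplicate at 25 uM; actives followed up in concentration series; loss of signal versus DMSO baseline.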

[9] = target: human Dopamine Transporter (DAT), SLC6A3 (gene 6531) (UniProt Q01959); assay: NVS_TR_hDAT: NovaScreen (NVS) Transporter Assay for human Dopamine Transporter (DAT) (AID 2283374);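 also: activity means loss of bound radioligand signal relative to DMSO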
Sequence of human Dopamine Transporter (DAT), SLC6A3 (gene 6531) (Q01959 whole entry, looked up): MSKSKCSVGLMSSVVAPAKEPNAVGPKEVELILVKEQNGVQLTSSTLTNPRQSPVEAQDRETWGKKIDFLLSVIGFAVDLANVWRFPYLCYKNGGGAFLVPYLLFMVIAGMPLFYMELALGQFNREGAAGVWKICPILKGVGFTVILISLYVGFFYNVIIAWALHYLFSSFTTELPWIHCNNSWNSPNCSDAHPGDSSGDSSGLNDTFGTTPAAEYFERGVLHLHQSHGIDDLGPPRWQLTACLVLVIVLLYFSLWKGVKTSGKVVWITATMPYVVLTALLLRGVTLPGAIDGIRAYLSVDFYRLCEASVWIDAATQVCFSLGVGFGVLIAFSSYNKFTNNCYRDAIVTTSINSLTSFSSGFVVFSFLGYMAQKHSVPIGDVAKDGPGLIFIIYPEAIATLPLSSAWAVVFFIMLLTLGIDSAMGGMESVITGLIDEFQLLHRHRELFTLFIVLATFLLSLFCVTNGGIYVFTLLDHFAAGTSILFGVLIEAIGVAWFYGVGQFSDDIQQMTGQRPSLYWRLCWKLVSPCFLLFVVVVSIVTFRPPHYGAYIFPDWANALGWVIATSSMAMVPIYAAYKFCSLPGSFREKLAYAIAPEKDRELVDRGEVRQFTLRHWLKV
Procedure, shortened: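 Cell-free radioligand displacement binding at human DAT, 1 h after dosing, with filtration and scintillation counting. Primary screen in duplicate at 25 uM, actives then in concentration series. Loss of bound signal versus DMSO scored.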

[10] = target: rat Serotonin Transporter (SERT), Slc6a4 (gene 25553) (UniProt P31652); assay: NVS_TR_rSERT: NovaScreen (NVS) Transporter Assay for rat Serotonin Transporter (SERT) (AID 2283375)
Procedure, shortened: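 Radioligand displacement, filter scintillation readout; rat forebrain membrane prep, 1 h post-dose. Single-conc 25 uM duplicate screen, then concentration-response on actives. Loss of signal vs DMSO baseline.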

[11] = target: human Adenosine Transporter (Adot), SLC29A1 (gene 2030) (UniProt Q99808); assay: NVS_TR_hAdoT: NovaScreen (NVS) Transporter Assay for human Adenosine Transporter (Adot) (AID 2283368)
Procedure, shortened: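 U937-derived membranes, cell-free radioligand binding, filter scintillation 1 h after dosing. 25 uM duplicate screen; hits (e.g. 30% inhibition) run in concentration-response up to 50 uM; loss of signal versus DMSO.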

[12] = target: Norway rat Vesicular Monoamine Transporter (VMAT2), neurotransmitter transporter, Slc18a2 (gene 25549) (UniProt Q01827); assay: NVS_TR_rVMAT2: NovaScreen (NVS) Transporter Assay for Norway rat Vesicular Monoamine Transporter (VMAT2), neurotransmitter transporter (AID 2283376);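 also: actives lower the bound radioligand signal below the DMSO level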
Procedure, shortened: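 Radioligand displacement binding on rat forebrain tissue preparation, filter-based scintillation read-out 1 hour after dosing. Primary screen in duplicate at 25 uM, then concentration series for actives; loss of signal versus DMSO.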

[13] = target: rat Androgen Receptor (AR), Ar (gene 24208) (UniProt P15207); assay: NVS_NR_rAR: NovaScreen (NVS) Nuclear Receptor Binding Assay for rat Androgen Receptor (AR) (AID 2283366)
Procedure, shortened: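 Cell-free radioligand binding on extracts of prostate from testosterone-pretreated rats, read by filter-based scintillation counting 18 h after dosing. Loss of bound signal fitted positively versus DMSO; primary screen in duplicate at 25 uM, actives followed up in concentration series.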

[14] = target: mouse Estrogen Receptor alpha (Era), Esr1 (gene 13982) (UniProt P19785); assay: NVS_NR_mERa: NovaScreen (NVS) Nuclear Receptor Binding Assay for mouse Estrogen Receptor alpha (Era) (AID 2283378);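 also: hit means loss of bound radioligand signal relative to DMSO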
Procedure, shortened: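 Filter scintillation counts of bound radioligand, measured 18 h post-dose, gave the readout; decreased signal relative to DMSO controls indicated displacement from mouse Era. Primary screen ran in duplicate at 25 uM; active chemicals were retested across concentrations.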

[15] = target: Agonist Androgen Response Element (ARE), AR (gene 367) (UniProt P10275); assay: OT_AR_ARELUC_AG_1440: Odyssey Thera (OT) 24-hour CHO-K1 Luciferase Assay for Agonist Androgen Response Element (ARE) (AID 2283379)
Procedure, shortened: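 CHO-K1 cells carrying an ARE-driven luciferase reporter were exposed to compounds for 24 h. Luminescence was then read after adding a D-luciferin/ATP mix, and activity was scored as a gain in signal over DMSO vehicle.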

[16] = target: Nuclear receptor subfamily 1 group I member 2 (Homo sapiens) (UniProt O75469); assay: NVS_NR_hPXR: NovaScreen (NVS) Nuclear Receptor Binding Assay for human Pregnane X Receptor (PXR) (AID 2283365);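 also: a drop in FRET signal versus DMSO baseline means the compound binds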
Sequence of Nuclear receptor subfamily 1 group I member 2 (Homo sapiens) (O75469 whole entry, looked up): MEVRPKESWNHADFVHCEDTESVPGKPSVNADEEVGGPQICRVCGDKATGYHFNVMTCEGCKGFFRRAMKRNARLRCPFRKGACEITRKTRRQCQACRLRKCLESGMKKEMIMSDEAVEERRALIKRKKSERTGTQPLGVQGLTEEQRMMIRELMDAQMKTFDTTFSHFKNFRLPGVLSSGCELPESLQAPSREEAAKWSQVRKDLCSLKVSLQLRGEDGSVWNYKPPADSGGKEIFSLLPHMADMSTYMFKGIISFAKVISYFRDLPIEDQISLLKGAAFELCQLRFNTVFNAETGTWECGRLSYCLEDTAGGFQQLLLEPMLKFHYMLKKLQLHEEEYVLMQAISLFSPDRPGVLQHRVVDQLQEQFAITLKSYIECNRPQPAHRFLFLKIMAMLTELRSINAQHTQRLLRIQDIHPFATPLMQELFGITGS
Procedure, shortened: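 TR-FRET signal read at 2 h in a cell-free human PXR binding format. DMSO served as negative control and baseline; activity scored as signal loss. Single-concentration duplicate screen (25 uM), then concentration-response follow-up.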

[17] = target: Retinoic acid receptor alpha (Homo sapiens) (UniProt P10276); assay: NVS_NR_hRARa_Agonist: NovaScreen (NVS) Nuclear Receptor Binding Assay for human Retinoic Acid Alpha Receptor Agonism (RAR) (AID 2283361)
Procedure, shortened: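 Cell-free TR-FRET binding readout with extracted receptor protein, read 2 hours after dosing; gain-of-signal fitted relative to DMSO. Screened in duplicate at 25 uM, actives then run in concentration-response.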

[18] = target: human Norepinephrine Transporter (NET), SLC6A2 (gene 6530) (UniProt P23975); assay: NVS_TR_hNET: NovaScreen (NVS) Transporter Assay for human Norepinephrine Transporter (NET) (AID 2283377);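 also: displacement of radioligand from human NET seen as loss of scintillation signal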
Procedure, shortened: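 Cell-free radioligand binding using CHO-derived membrane protein expressing human NET, read by filter scintillation counting 1 h after dosing; loss of signal vs DMSO. Initial duplicate screen at 25 uM, actives retested in concentration series.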

Measured: AC50

CCN(CC)c1nc(C)cc(OP(=S)(OC)OC)n1
active: [2] 9.72 µM | [3] 50 µM
inactive: [1] | PGR (gene 5241) | [4]

CCOC(=O)C(C)OC(=O)c1cc(Oc2ccc(C(F)(F)F)cc2Cl)ccc1[N+](=O)[O-] (configuration not stated)
active: [9] 7.94 µM
inactive: [1] | [5] | PGR (gene 5241) | [2] | [6] | [7] | [8] | [10] | [3] | [4]

Nc1c(Cl)c(Cl)nc(C(=O)O)c1Cl
inactive: [11] | [3] | [4]

N#Cc1c[nH]cc1-c1cccc2c1OC(F)(F)O2
active: [2] 1.57 µM
inactive: [12] | [4]

COP(=S)(OC)SCn1nnc2ccccc2c1=O
inactive: [13] | [14] | [15] | [3] | [4]

CC(C)Oc1cccc(NC(=O)c2ccccc2C(F)(F)F)c1
inactive: [1] | PGR (gene 5241) | [2] | [3] | [4]

N#Cc1c(Cl)cccc1Cl
inactive: PGR (gene 5241) | [2] | [16] | [3] | [4]

CCNC(=O)NC(=O)C(C#N)=NOC
inactive: [2] | [16] | [4]

CCCCOCN(C(=O)CCl)c1c(CC)cccc1CC
inactive: [13] | [3]
active: [2] 8.18 µM | [4] 71.3 µM

Cc1ccc(N=CN(C)C=Nc2ccc(C)cc2C)c(C)c1
inactive: [1] | [3] | [4]

CC(C)C1(C)N=C(c2ncccc2C(=O)O)NC1=O (configuration not stated)
inactive: [2] | [16] | [4]

CCOc1cc(C(C)(C)C)ccc1C1COC(c2c(F)cccc2F)=N1 (configuration not stated)
inactive: [1] | [7] | [9] | [3] | [4]

CC(C)N1C(=O)c2ccccc2NS1(=O)=O
active: [17] 6.37 µM | [18] 14.2 µM
inactive: [8] | [4]

O=C1C2CC=CCC2C(=O)N1SC(Cl)(Cl)Cl (configuration not stated)
inactive: [1] | [3] | [4]

CC(C)(C)C(=O)C(Oc1ccc(Cl)cc1)n1cncn1 (configuration not stated)
active: [16] 2.31 µM | [9] 0.238 µM
inactive: [2] | [3] | [4]

CC(C)=CC1C(C(=O)OCc2coc(Cc3ccccc3)c2)C1(C)C (configuration not stated)
inactive: PGR (gene 5241) | [2] | [4]
active: [9] 25 µM | [18] 10.2 µM

CCOP(=O)(OCC)Oc1nc(Cl)c(Cl)cc1Cl
inactive: [1] | PGR (gene 5241) | [9] | [15] | [3] | [4]

CCCCC(C#N)(Cn1cncn1)c1ccc(Cl)cc1 (configuration not stated)
inactive: [1] | [2] | [4]
active: [7] 15.4 µM | [9] 7.18 µM

CCCC(=NOCC)C1=C(O)CC(CC(C)SCC)CC1=O (configuration not stated)
inactive: [1] | [14] | [3] | [4]
